Laboratory results: the supplement of paper PMC12632987

Target: GABARAPL2, P60520
Assay: median log2 fold change of GCK-ALFA target abundance (FLAG IP / Myc IP barcode read proportion) (log2 ratio); each designed protein is fused to an ALFA-tag nanobody in HEK293 cells to bring the named protein to FLAG-tagged glucokinase (GCK); Myc marks an untargeted standard; higher = target protein stabilised (more abundant)
Conditions: target protein: 3xFLAG-MCP-GCK-ALFA reporter; HEK293 landing pad (RPLP)
Method in brief: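 An ALFA-nanobody-fused binder library was recombined into HEK293 landing-pad cells and induced with 2 μg mL^−1 doxycycline. Cells were transfected with a plasmid expressing a FLAG-tagged target and a Myc-tagged standard. After 48 h, lysates underwent anti-FLAG and anti-Myc immunoprecipitation, and circular RNA barcodes were reverse transcribed, amplified and sequenced. Target abundance is the per-binder median log2 ratio of FLAG to Myc barcode read proportions. Barcodes needed ≥10^−7 proportion in both replicates, binders ≥3 barcodes per replicate, and a 10^−6 pseudocount was added; the two replicates were pooled.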

Sequence of GABARAPL2, P60520 (P60520 whole entry, the tested form may be a part): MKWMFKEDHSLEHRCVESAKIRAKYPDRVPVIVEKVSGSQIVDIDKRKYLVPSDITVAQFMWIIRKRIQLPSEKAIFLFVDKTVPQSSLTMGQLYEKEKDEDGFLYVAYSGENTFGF

B1: GBRAPL2_53_7356 (protein)
chain: MLELEIAHPDKEIMAKAVEEIFNLLKEENVEAEVTVTTENGEVIKLTGDIEEIKKKVVELAKKQPILVSIKLPDSAEEVVEKMEDIALELGATVSVSRLE
median log2 fold change: 0.229

B2: GBRAPL2_53_7354 (protein)
chain: MIAIEIGHPNKEVMVEALKKVFEIIKKAGEKVEVEVTLEDGTVIKLEGSVEEIEEKVLELAKKQPILVTIYLPEKNEELVEEIEDAALEAGATVSVEELP
median log2 fold change: 0.166

B3: GBRAPL2_53_7355 (protein)
chain: MVEIDIGHPDKEVMVKALEEVFDLIEKAGAEVEVIVTKEDGTVIKLTGSVEEIREKVIALAREQPILVTILLKEKNEKLVEEMVDAALKAGATVSVEELP
median log2 fold change: 0.379

B4: GBRAPL2_175_7338 (protein)
chain: AARAALLARIIELLDELAERADDEVADLLDAAAAVLEEEGEAGAERAARLVAEAAREAADDPRLRAALEAVAAALAALAAGAAPAEVQALLDEAEAILAE
median log2 fold change: -0.358

B5: GBRAPL2_53_7346 (protein)
chain: MKKVDIAHPDKEKLAKTLEEIFKILEENGVKAKVTVTTEDGNVIVLEGDLEEIREKTVKLAKETEVLVEIELPDDAEETVEKIIDVALKNGATVSVDGLE
median log2 fold change: 0.2

B6: GBRAPL2_53_7353 (protein)
chain: MIEVDIAHPDPEVMARALEKIFDIIKEAGQKVTVTVTTEDGTVITLTGDIDTIRAETVALAKQQPILVRIELEEEDEEVAEKVVDAALEEGATVSVERVE
median log2 fold change: 0.275

B7: GBRAPL2_53_7345 (protein)
chain: MIVVDVAHPDKEVMAEAVEAIFDILEENGVEAKVTVTLEDGTVVELEGPLDEVRKKAVELAKKSEVLVEIELPDSAEETVEKLEDVALEKGATVSVERIP
median log2 fold change: 0.0792

B8: GBRAPL2_175_7331 (protein)
chain: SATEEALKRIAELLERLAERLDGEASDLLLAAAALVEQQGVAAAARAAELVKEAAKLVADDPRLRAALEELAAALKLLAAGAAVEEVQAEIDRAEALLEA
median log2 fold change: 0.0704

B9: GBRAPL2_53_7349 (protein)
chain: MYEVEIAHPDKEVLAAAIEAIFDKIEEAGVEAEVEVTLEDGTVIKLEGPIEEQKEEAVALAKETDVLVTIKLPDEAEELVEELEDIALEKGATVSVEKLE
median log2 fold change: 0.0915

B10: GBRAPL2_151_7324 (protein)
chain: SELEKLLKELKKLLEELEKLVKEASEKYPEYSIELETLAGGAEADILLAEEAKNDEEKRKYLKRAAELIADAAKLIAEITGDERAKKLAEEAKKILKELE
median log2 fold change: 0.242

B11: GBRAPL2_175_7330 (protein)
chain: SALEELLKRLAELLEELAEKLDDEASDLLLAAAALIEQDGVAAAKRAAELVKEAAKKVKDNPKLQAALEELAAALELIAAGKAPEEVKAELEKAEALLKE
median log2 fold change: 0.207

B12: GBRAPL2_175_7337 (protein)
chain: SLEDEVLEALIEALELLSEKADDEVSDLLDAAMALLETDGRAALPRVAELLKKASEEAKDNPELSALLEELAAAAKEFAEGGDLEEILKKAKEIIKKIKA
median log2 fold change: 0.0611

B13: GBRAPL2_175_7336 (protein)
chain: SLKDEVLAALIEALELLAEKANDEVQDLLEAAMALLEVDGESALPQVAKLLEEAAKEAKDNPELQKLLKELAAAAKEAAEGGDLEEILARAQAIIKEIKA
median log2 fold change: 0.166

B14: GBRAPL2_175_7327 (protein)
chain: SEMEELIKRLVELLLRLAEKLDGLASDLLLAAAALLEEEGVDAAKRAAELVKEAAKEIKDNPKLKAAAEELARALKLIAEGAPPEEVKKELEKAEKLLEE
median log2 fold change: 0.118

B15: GBRAPL2_151_7325 (protein)
chain: SELDELLKKLKELLERLEKLVKEAAKEKPEYETTLETLVGGAEADLLLAEEAENDEEKRRHLKEAAELIRDAAEEIAKITGKEEAKKLAEEAKKLLKELE
median log2 fold change: 0.129

B16: GBRAPL2_53_7351 (protein)
chain: MYRVLIGHPDKEVMVKALEKVFEILEEAGVEAKVKVTKEDGTVIELEGPIKEIKEETLKLAKEQPILVEIELPDEAEEVVEKIVDAALEAGATVSVEKVE
median log2 fold change: 0.157

B17: GBRAPL2_53_7348 (protein)
chain: MYVVEIAHPDRDVLAAAIEAVFDLIEEAGVEAEVTVTLEDGTVIKLEGPISEVKERAVALAKETDVLVEIKLPDEAEEVVEELEDIALEKGATVSVEKLE
median log2 fold change: 0.152

B18: GBRAPL2_175_7340 (protein)
chain: SAYEALLKEIIKLLLELSEKANDEVSDLLDAAAAVLETDGLAAAGRAAALVAEASKEAADNPQLQAALAKLAAALKALAAGAAPEEVEKLLKEAKAITKK
median log2 fold change: 0.217

B19: GBRAPL2_53_7347 (protein)
chain: MIEIDIAHPDKEVMAETLEEIFDVLKKAGVEAKVTVTTENGEVIVLEGDLDEIKEKVVELAKKTNILVTIELPEDAEEVVEEIIDIALEKGAAVSVDGLE
median log2 fold change: -0.185

B20: GBRAPL2_175_7332 (protein)
chain: SAREELVKRLAELALRLAEKADDETEDLLLAAAALLEEGGEENLKRAAELIKEAAKEIKDDERLKKAAAELAEAAELLIAGEDVEKAEEELRKAEELLEK
median log2 fold change: 0.136

B21: GBRAPL2_151_7323 (protein)
chain: SELEKLLKEAKKLLKKLEKLVKEAAKKDPKYETELETLVGGAEADLILAEEAKNDEEKREHLKRAAELIADAAELIAKITGSEEAKKLAEEAKELLKKLE
median log2 fold change: 0.39

B22: GBRAPL2_175_7334 (protein)
chain: SALDELLARLAALLDELSERADDETADLLDAAMALLELEGAAAAARVAELLREAAELAADNPRLRAALEELARAAALIAEGAAPEEVQAELDRAAALLAE
median log2 fold change: 0.086

B23: GBRAPL2_53_7343 (protein)
chain: MIEVDIAHPDKEVMAAAVEAVFDILERAGVEARVTVTKEDGTVVELEGPLEEVRAQAVALAKATEVLVRIELPDEAEEVVEEIEDEALAKGATVSVERIP
median log2 fold change: 0.199

B24: GBRAPL2_53_7344 (protein)
chain: MIEVDIAHPDKEVMAKAVEAVFDILEEAGVEAEVEVTKEDGTVERLRGPLEEVREKAVKLAKETEVLVTIRLPDSAEEVVEKIEDEALKHGATVSVKRLE
median log2 fold change: 0.23

B25: GBRAPL2_175_7335 (protein)
chain: SKKEEAIKKLIEALELLAEKANDEVQDLLEAAAAVLELDGESGIEQAAKIVKQAAKDAKDNPELQKLLKELAKALKLLAEGGDIEEVIKKAEKIIKELKK
median log2 fold change: 0.0436

B26: GBRAPL2_43_7342 (protein)
chain: MTEIEKKAIEEAREALEEKLDLDGVKEYEEEVEIRKEGDRTIAIVKATSKETGKEYYAVAVYDKNGELLVVVVSSDLERALKAAEDLIELGERDTYVLLP
median log2 fold change: 0.125

B27: GBRAPL2_53_7350 (protein)
chain: MYVIEIAHPDKETLAKAIEAIFDKLIEAGVEAKITVTLEDGTVIKLEGSLEEQKKKAVALAKETNVLVEIELPDSAKEVVEELEDIALKEGATVSVEKLE
median log2 fold change: 0.177

B28: GBRAPL2_151_7326 (protein)
chain: SELERLLEKLKELLEKLEKLVEEAAKKDPSHEIELETLVGGAEADLLLAEEAPNDEEKRRFLKEAAELIKDAAELIAKITGSEEAKKLAEEAREILKELE
median log2 fold change: 0.164

B29: GBRAPL2_175_7339 (protein)
chain: AAYEKLLAEIIELLLEIAEKANDEVSDLLEAAAAVLETDGLAGAERAARLVKEAAEEAKDNPQLQEALKLIAEALKALAAGAAPEEVKKLLDKAKEVLKK
median log2 fold change: 0.22

B30: GBRAPL2_175_7341 (protein)
chain: AAYEKLLKEIIELLDELAEKADDEVSDLLEAAAAVLETDGLAGAGRAAKLVAEAAKEAADNPKLQAALKEVAAALKAIADGAAPEEVEKLLKKAKAILKE
median log2 fold change: 0.142

B31: GBRAPL2_175_7333 (protein)
chain: SARQELVKRIRDLLLKLAEKADDETQDLLLAAAALLEEGGEENLKRALELVKEAAKEEKNDATLQQAAAELAAALALLIEGKPVEEAQKEIDAAAKLLAK
median log2 fold change: 0.119

B32: GBRAPL2_175_7329 (protein)
chain: SERDELIKRLAELLEKLAEEVDGEASDLLLAAAALLEEEGIEAAKRVAELLKEAAKEIEGNEKLKKAAEALAEAAKLLAEGAPAEEVQKKLEEAEKLLKE
median log2 fold change: 0.194
